PubChem BioAssay (NCATS)
Inconclusive results are not listed. A call without a number means that no potency is given here. Values without a mark were called inactive. Activity calls are given as the source filed them. The call rests on the fitted dose curve; in most records, active means well fitted curve in the direction sought with a large enough effect; inconclusive means small, poorly fitted or top-dose-only effect, or another doubt; inactive means no such curve, though single readings can be large; an effect the other way counts as inactive or inconclusive.

Legend:
[1] = tested on: NIH3T3; experiment: qHTS assay to identify novel small-molecules to repurpose for Merkel cell carcinoma treatment (AID 1296009); conditions: MCC and control cell lines, CellTiter-Glo viability, 72 h; at 44.8 µM (top of the series) unless noted; further: nearly all actives have a fitted effect of over 60% in size
Summary of the method: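 Cells were incubated with compound for 72 hr at 37 degree celsius before CellTiter-Glo addition. Luminescence was normalized with no-cell wells as full cytotoxicity and DMSO as baseline.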

[2] = tested on: Es-2; experiment: Primary qHTS to identify gynecologic anti-cancer compounds using libraries of approved drugs and bioactive compounds (AID 1345084); conditions: Gynecologic cancer cell panel viability, ATPlite luminescence, 48 h; series mostly up to 57.5 µM; further: nearly all actives have a fitted effect of over 55% in size; further: potency means the concentration at half of the fitted maximal effect
Summary of the method: (§1)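 Five-point cytotoxicity, 48 h drug exposure at 37 C, 5% CO2, on cells seeded 16 h beforehand. ATP content read by ATPlite luminescence.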

[3] = tested on: JEG-3; experiment: as above; conditions: Gynecologic cancer cell panel viability, ATPlite luminescence, 48 h; series mostly up to 57.5 µM
Summary of the method: as §1

[4] = tested on: SKOV3; experiment: as above; conditions: Gynecologic cancer cell panel viability, ATPlite luminescence, 48 h; series mostly up to 57.5 µM
Summary of the method: as §1

[5] = tested on: CASKI; experiment: as above; conditions: Gynecologic cancer cell panel viability, ATPlite luminescence, 48 h; series mostly up to 57.5 µM
Summary of the method: as §1

[6] = tested on: Hek293T; experiment: as above; conditions: Gynecologic cancer cell panel viability, ATPlite luminescence, 48 h, control line for the selectivity index; series mostly up to 57.5 µM
Summary of the method: as §1

[7] = tested on: OV90; experiment: as above; conditions: Gynecologic cancer cell panel viability, ATPlite luminescence, 48 h; series mostly up to 57.5 µM
Summary of the method: as §1

[8] = tested on: C33A; experiment: as above; conditions: Gynecologic cancer cell panel viability, ATPlite luminescence, 48 h; series mostly up to 57.5 µM
Summary of the method: as §1

[9] = tested on: CAOV3; experiment: as above; conditions: Gynecologic cancer cell panel viability, ATPlite luminescence, 48 h; series mostly up to 57.5 µM
Summary of the method: as §1

[10] = tested on: HeLa; experiment: as above; conditions: Gynecologic cancer cell panel viability, ATPlite luminescence, 48 h; series mostly up to 57.5 µM
Summary of the method: as §1

[11] = tested on: PA-1; experiment: as above; conditions: Gynecologic cancer cell panel viability, ATPlite luminescence, 48 h; series mostly up to 57.5 µM
Summary of the method: as §1

[12] = tested on: Tov-21-G; experiment: as above; conditions: Gynecologic cancer cell panel viability, ATPlite luminescence, 48 h; series mostly up to 57.5 µM
Summary of the method: as §1

[13] = tested on: Tov112D; experiment: as above; conditions: Gynecologic cancer cell panel viability, ATPlite luminescence, 48 h; series mostly up to 57.5 µM
Summary of the method: as §1

Structure (SMILES)	outcome [1]	Potency [2]	Potency [3]	Potency [4]	outcome [5]	Potency [6]	Potency [7]	Potency [8]	Potency [9]	Potency [10]	Potency [11]	Potency [12]	Potency [13]
CC(=O)Nc1cccc2c1c(Sc1ccc(Cl)cc1)c(C)n2CC(=O)O	inactive	inactive	inactive	inactive	–	–	–	–	–	–	–	–	–
CC1(C)CC[C@]2(C(=O)O)CC[C@]3(C)C(=CCC4[C@@]5(C)C[C@@H](O)[C@H](O)[C@](C)(CO)C5CC[C@]43C)[C@@H]2[C@@H]1O (stereo partly drawn)	inactive [at 17.4 µM]	–	–	–	inactive	inactive	inactive	–	–	–	–	–	–
CC(=O)NC(C(=O)OC1CCC(C)(C)C2CC=C3C(=O)OCC3C12C)C(C)C (stereo not drawn)	–	inactive	inactive	inactive	inactive	inactive	inactive	inactive	inactive	inactive	inactive	inactive	inactive
C/C=C(\C)C(=O)O[C@H]1C=CC(=O)O[C@H]1/C=C/[C@H](O)[C@@H](C)O	–	inactive	inactive	inactive	inactive	inactive	inactive	inactive	inactive	inactive	inactive	inactive	inactive
C/C=C(\C)C(=O)OC1C(C)C2(O)C3C=C(C)C(=O)C3CC(CO)=CC2C2C(C)(C)C12OC(C)=O (stereo not drawn)	inactive [at 17.4 µM]	112 nM (active)	inactive	inactive	inactive	inactive	inactive	–	inactive	inactive	–	inactive	inactive
CCCC(=O)Nc1cccc(NC(=O)c2ccccc2Br)c1	–	inactive	inactive	inactive	inactive	inactive	inactive	inactive	inactive	inactive	inactive	inactive	inactive
O=C(N[C@@H]1CC[C@@H](c2cccc(F)c2F)CN(CC(F)(F)F)C1=O)N1CCC(n2c(=O)[nH]c3ncccc32)CC1	–	inactive	inactive	inactive	inactive	inactive	inactive	inactive	inactive	inactive	inactive	inactive	inactive
CC(=O)/C=C/[C@H]1[C@](C)(O)[C@@H](O)[C@H](O)C2C(C)(C)CCC[C@@]21C (stereo partly drawn)	inactive	inactive	–	inactive	–	–	inactive	–	inactive	–	inactive	inactive	inactive
C[C@@H]1[C@H](O)[C@@H]2OC(=O)C3=C2[C@H](CCC3)[C@@]12C[C@@H](c1ccoc1)OC2=O	–	inactive	inactive	inactive	inactive	inactive	inactive	inactive	inactive	inactive	inactive	inactive	inactive
O=C(CCCCC1CCCCC1)N1CCC(c2cnc[nH]2)CC1	inactive	inactive	inactive	–	inactive	–	–	–	inactive	inactive	–	inactive	inactive
Cc1ccc(-n2nc(C(C)(C)C)cc2NC(=O)Nc2cc(COc3cccnc3)[nH]n2)cc1	inactive	inactive	inactive	inactive	inactive	inactive	inactive	–	inactive	inactive	–	inactive	inactive
O=C(Cc1ccc(Cl)cc1)Nc1cnccc1C(=O)O	inactive	inactive	inactive	inactive	inactive	inactive	inactive	–	inactive	inactive	inactive	inactive	inactive
CC(C)(O)C(O)C(=O)OCc1ccc(O[C@@H]2O[C@H](CO)[C@@H](O)[C@H](O)[C@H]2O)cc1 (stereo partly drawn)	–	inactive	inactive	inactive	inactive	inactive	inactive	inactive	inactive	inactive	inactive	inactive	inactive
COC(=O)[C@]1(C)CCC[C@@]2(C)C(=O)CC[C@H]3C(=O)C=C(CC[C@@H]21)C3O (stereo partly drawn)	–	inactive	inactive	inactive	inactive	inactive	inactive	inactive	inactive	inactive	inactive	inactive	inactive
C[C@H]1CCN2C[C@]34C[C@@]5(C(=O)Nc6c5ccc5c6OC=CC(C)(C)O5)C(C)(C)C3C[C@]12C(=O)N4C (stereo partly drawn)	–	inactive	inactive	inactive	inactive	inactive	inactive	inactive	inactive	inactive	inactive	inactive	inactive
C[C@]12CC[C@@H]3c4ccc(O)cc4CC[C@H]3[C@@H]1C[C@@H](O[C@@H]1O[C@H](C(=O)O)[C@@H](O)[C@H](O)[C@H]1O)[C@@H]2O	–	inactive	inactive	inactive	inactive	inactive	inactive	inactive	inactive	inactive	inactive	inactive	inactive
C/C=C(\C)C(=O)OCC1OC(OC2OC(CO)C(O)C(O)C2O)C(O)C(O)C1O (stereo not drawn)	–	inactive	inactive	inactive	inactive	inactive	inactive	inactive	inactive	inactive	inactive	inactive	inactive
